According to PubChem BioAssay AID1159580 (chemical genetic matrix, 2015):
“And” between values parts separate entries of the source, which are not always exact repeats. Identical values can stand only once. Screen size: about 5,500 compounds; about 2,000 (36%) were called active. About 18% were inconclusive and are not listed. The list shows a part of the results. Unmarked numbers belong to inactive results. No stated cut-off is given here; in the data, active means normalized growth mostly below about 0.91 (no sharp cut-off); inconclusive means no clear call, values can overlap the other calls; inactive means mostly above about 0.92.

Experiment: chemical genetic growth profiling, strain panel (AID 1159580);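 further: tested at 20 µM; growth read once vehicle control cultures reached saturation at 30 °C; 1 = growth at the plate median or of vehicle wells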
Settings: growth OD

O=c1[nH]c2ccccc2n1C1CCN(CCCC(c2ccc(F)cc2)c2ccc(F)cc2)CC1
normalized growth (S. cerevisiae deletion strains, locus YJR075W, strain HOC1, stronger effect = lower value): 0.954 and 0.993 | normalized growth (S. cerevisiae deletion strains, locus YKL009W, strain mrt4, stronger effect = lower value): 0.963 | normalized growth (S. cerevisiae deletion strains, locus YKL068W, stronger effect = lower value): 0.993 | normalized growth (S. cerevisiae deletion strains, locus YKL085W, strain MDH1 (second series), stronger effect = lower value): 0.99 | normalized growth (S. cerevisiae deletion strains, locus YKL085W, strain MDH1, stronger effect = lower value): 0.99 | normalized growth (S. cerevisiae deletion strains, locus YKL160W, strain elf1, stronger effect = lower value): 0.914 | normalized growth (S. cerevisiae deletion strains, locus YKL190W, strain CNB1, stronger effect = lower value): 0.974 | normalized growth (S. cerevisiae deletion strains, locus YKR001C, strain vps1, stronger effect = lower value): 0.939 | normalized growth (S. cerevisiae deletion strains, locus YKR026C, strain gcn3, stronger effect = lower value): 1.03 | normalized growth (S. cerevisiae deletion strains, locus YKR091W, strain srl3, stronger effect = lower value): 1.01 | normalized growth (S. cerevisiae deletion strains, locus YLL001W, strain dnm1, stronger effect = lower value): 0.893 (active) | normalized growth (S. cerevisiae deletion strains, locus YLL026W, stronger effect = lower value): 0.988 | normalized growth (S. cerevisiae deletion strains, locus YLL041C, strain sdh2, stronger effect = lower value): 1.02 | normalized growth (S. cerevisiae deletion strains, locus YLR027C, strain aat2, stronger effect = lower value): 0.927 | normalized growth (S. cerevisiae deletion strains, locus YLR039C, strain RIC1, stronger effect = lower value): 1.02 | normalized growth (S. cerevisiae deletion strains, locus YLR058C, strain SHM2, stronger effect = lower value): 0.977 | normalized growth (S. cerevisiae deletion strains, locus YLR102C, strain apc9, stronger effect = lower value): 0.993 | normalized growth (S. cerevisiae deletion strains, locus YLR113W, strain HOG1, stronger effect = lower value): 0.967 | normalized growth (S. cerevisiae deletion strains, locus YLR221C, strain rsa3, stronger effect = lower value): 0.932 | normalized growth (S. cerevisiae deletion strains, locus YLR258W, strain gsy2, stronger effect = lower value): 0.981 | normalized growth (S. cerevisiae deletion strains, locus YLR262C, strain YPT6 (second series), stronger effect = lower value): 1.06 | normalized growth (S. cerevisiae deletion strains, locus YLR262C, strain YPT6, stronger effect = lower value): 1.04 | normalized growth (S. cerevisiae deletion strains, locus YLR268W, strain sec22, stronger effect = lower value): 0.98 | normalized growth (S. cerevisiae deletion strains, locus YLR320W, strain mms22, stronger effect = lower value): 0.784 (active) | normalized growth (S. cerevisiae deletion strains, locus YLR330W, strain CHS5, stronger effect = lower value): 0.995 | normalized growth (S. cerevisiae deletion strains, locus YLR342W, strain FKS1 (second series), stronger effect = lower value): 0.94 | normalized growth (S. cerevisiae deletion strains, locus YLR342W, strain FKS1, stronger effect = lower value): 0.936 | normalized growth (S. cerevisiae deletion strains, locus YLR357W, strain rsc2, stronger effect = lower value): 0.877 | normalized growth (S. cerevisiae deletion strains, locus YLR370C, strain arc18, stronger effect = lower value): 0.962 | normalized growth (S. cerevisiae deletion strains, locus YLR371W, strain rom2, stronger effect = lower value): 0.989 | normalized growth (S. cerevisiae deletion strains, locus YLR384C, strain iki3, stronger effect = lower value): 1.04 | normalized growth (S. cerevisiae deletion strains, locus YLR418C, strain cdc73, stronger effect = lower value): 0.921 | normalized growth (S. cerevisiae deletion strains, locus YML016C, strain PPZ1, stronger effect = lower value): 0.992 | normalized growth (S. cerevisiae deletion strains, locus YML032C, strain rad52, stronger effect = lower value): 0.972 | normalized growth (S. cerevisiae deletion strains, locus YML120C, strain ndi1, stronger effect = lower value): 0.939 | normalized growth (S. cerevisiae deletion strains, locus YML124C, strain tub3, stronger effect = lower value): 1 | normalized growth (S. cerevisiae deletion strains, locus YMR058W, strain fet3, stronger effect = lower value): 0.897 (active) | normalized growth (S. cerevisiae deletion strains, locus YMR078C, strain ctf18, stronger effect = lower value): 0.983 | normalized growth (S. cerevisiae deletion strains, locus YMR125W, strain sto1, stronger effect = lower value): 0.995 | normalized growth (S. cerevisiae deletion strains, locus YMR129W, stronger effect = lower value): 0.966 | normalized growth (S. cerevisiae deletion strains, locus YMR205C, strain PFK2, stronger effect = lower value): 0.859 (active) | normalized growth (S. cerevisiae deletion strains, locus YMR223W, strain ubp8, stronger effect = lower value): 0.978 | normalized growth (S. cerevisiae deletion strains, locus YMR231W, strain pep5, stronger effect = lower value): 1.02 | normalized growth (S. cerevisiae deletion strains, locus YMR263W, strain SAP30, stronger effect = lower value): 0.986 and 0.997 | normalized growth (S. cerevisiae deletion strains, locus YMR307W, strain GAS1, stronger effect = lower value): 1.04 and 0.999 | normalized growth (S. cerevisiae deletion strains, locus YNL067W, strain RPL9B, stronger effect = lower value): 0.987 | normalized growth (S. cerevisiae deletion strains, locus YNL071W, strain lat1, stronger effect = lower value): 1.01 | normalized growth (S. cerevisiae deletion strains, locus YNL128W, strain TEP1, stronger effect = lower value): 0.965 | normalized growth (S. cerevisiae deletion strains, locus YNL153C, strain GIM3, stronger effect = lower value): 0.974 | normalized growth (S. cerevisiae deletion strains, locus YNL183C, strain NPR1, stronger effect = lower value): 0.937 | normalized growth (S. cerevisiae deletion strains, locus YNL197C, strain WHI3, stronger effect = lower value): 1.1 | normalized growth (S. cerevisiae deletion strains, locus YNL209W, strain ssb2, stronger effect = lower value): 1.02 | normalized growth (S. cerevisiae deletion strains, locus YNL224C, strain SQS1, stronger effect = lower value): 1.01 | normalized growth (S. cerevisiae deletion strains, locus YNL233W, strain BNI4, stronger effect = lower value): 0.985 | normalized growth (S. cerevisiae deletion strains, locus YNL248C, strain rpa49, stronger effect = lower value): 0.878 (active) | normalized growth (S. cerevisiae deletion strains, locus YNL250W, strain rad50, stronger effect = lower value): 0.986 | normalized growth (S. cerevisiae deletion strains, locus YNL271C, strain bni1, stronger effect = lower value): 1.01 | normalized growth (S. cerevisiae deletion strains, locus YNL298W, strain CLA4, stronger effect = lower value): 1.01 | normalized growth (S. cerevisiae deletion strains, locus YNL307C, strain MCK1, stronger effect = lower value): 0.927 | normalized growth (S. cerevisiae deletion strains, locus YNL322C, strain KRE1 (second series), stronger effect = lower value): 1.03 | normalized growth (S. cerevisiae deletion strains, locus YNL322C, strain KRE1, stronger effect = lower value): 0.99 | normalized growth (S. cerevisiae deletion strains, locus YNR049C, strain mso1, stronger effect = lower value): 0.991 | normalized growth (S. cerevisiae deletion strains, locus YNR052C, strain pop2, stronger effect = lower value): 0.996 | normalized growth (S. cerevisiae deletion strains, locus YOL006C, strain TOP1, stronger effect = lower value): 0.848 | normalized growth (S. cerevisiae deletion strains, locus YOL012C, strain htz1): 0.998 | normalized growth (S. cerevisiae deletion strains, locus YOL147C, strain pex11, stronger effect = lower value): 1 | normalized growth (S. cerevisiae deletion strains, locus YOR001W, strain rrp6, stronger effect = lower value): 0.817 (active) | normalized growth (S. cerevisiae deletion strains, locus YOR061W, strain CKA2, stronger effect = lower value): 0.972 | normalized growth (S. cerevisiae deletion strains, locus YOR069W, strain VPS5, stronger effect = lower value): 0.991 | normalized growth (S. cerevisiae deletion strains, locus YOR070C, strain gyp1, stronger effect = lower value): 0.963 | normalized growth (S. cerevisiae deletion strains, locus YOR080W, strain dia2, stronger effect = lower value): 1 | normalized growth (S. cerevisiae deletion strains, locus YOR083W, strain WHI5 (second series), stronger effect = lower value): 0.874 | normalized growth (S. cerevisiae deletion strains, locus YOR083W, strain WHI5, stronger effect = lower value): 0.857 (active) | normalized growth (S. cerevisiae deletion strains, locus YOR106W, strain vam3, stronger effect = lower value): 0.92 | normalized growth (S. cerevisiae deletion strains, locus YOR136W, strain idh2, stronger effect = lower value): 0.986 | normalized growth (S. cerevisiae deletion strains, locus YOR144C, strain elg1, stronger effect = lower value): 1 | normalized growth (S. cerevisiae deletion strains, locus YOR184W, strain ser1, stronger effect = lower value): 0.894 | normalized growth (S. cerevisiae deletion strains, locus YOR231W, strain MKK1, stronger effect = lower value): 0.984 | normalized growth (S. cerevisiae deletion strains, locus YOR265W, strain rbl2, stronger effect = lower value): 0.992 | normalized growth (S. cerevisiae deletion strains, locus YOR270C, strain vph1, stronger effect = lower value): 0.449 (active) | normalized growth (S. cerevisiae deletion strains, locus YOR290C, strain snf2, stronger effect = lower value): 0.638 (active) | normalized growth (S. cerevisiae deletion strains, locus YOR316C, strain cot1, stronger effect = lower value): 0.995 | normalized growth (S. cerevisiae deletion strains, locus YPL051W, strain arl3, stronger effect = lower value): 0.954 | normalized growth (S. cerevisiae deletion strains, locus YPL055C, strain LGE1, stronger effect = lower value): 0.924 | normalized growth (S. cerevisiae deletion strains, locus YPL078C, strain atp4, stronger effect = lower value): 0.956 | normalized growth (S. cerevisiae deletion strains, locus YPL106C, strain sse1, stronger effect = lower value): 1.07 | normalized growth (S. cerevisiae deletion strains, locus YPL240C, strain hsp82, stronger effect = lower value): 1.02 | normalized growth (S. cerevisiae deletion strains, locus YPL241C, strain CIN2, stronger effect = lower value): 0.986 and 1 | normalized growth (S. cerevisiae deletion strains, locus YPL256C, strain CLN2, stronger effect = lower value): 0.965 | normalized growth (S. cerevisiae deletion strains, locus YPR119W, strain clb2, stronger effect = lower value): 0.995 | normalized growth (S. cerevisiae deletion strains, locus YPR141C, strain kar3, stronger effect = lower value): 0.996 | normalized growth (S. cerevisiae deletion strains, locus YPR163C, strain tif3, stronger effect = lower value): 1 | normalized growth (S. cerevisiae deletion strains, locus YPR167C, strain met16, stronger effect = lower value): 0.986 | normalized growth (S. cerevisiae deletion strains, strain wtn01, stronger effect = lower value): 0.989 | normalized growth (S. cerevisiae strains, strain wild type, stronger effect = lower value): 0.993
